Reference: PubChem BioAssay AID833 (The Scripps Research Institute Molecular Screening Center, 2007)
Screen size: about 16,000 compounds; about 80 (0.5%) were called active. Only a selection was taken, and actives are over-represented in it overall. Unmarked numbers belong to inactive results. Cut-off read from the data, not from the text of the source: active = activation above about 15%; inactive = the rest.

Each molecule was assayed against Galanin receptor type 2 (Rattus norvegicus) (UniProt O08726) (assay: activates the rat galanin receptor 2 (AID 833)). Details: cell-based GALR2 agonist screen; at 10 µM; hits give high values.
Chain of Galanin receptor type 2 (Rattus norvegicus) (O08726 whole entry, looked up): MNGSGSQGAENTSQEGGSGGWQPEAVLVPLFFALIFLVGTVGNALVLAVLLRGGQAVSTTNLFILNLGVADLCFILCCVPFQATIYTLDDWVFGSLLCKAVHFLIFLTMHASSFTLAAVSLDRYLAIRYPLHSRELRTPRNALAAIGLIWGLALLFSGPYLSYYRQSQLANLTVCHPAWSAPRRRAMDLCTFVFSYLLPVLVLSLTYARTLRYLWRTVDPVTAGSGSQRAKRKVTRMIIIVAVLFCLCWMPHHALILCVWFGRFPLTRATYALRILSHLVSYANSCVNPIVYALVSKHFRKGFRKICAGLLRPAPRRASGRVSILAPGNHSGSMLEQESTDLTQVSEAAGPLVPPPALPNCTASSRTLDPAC

Structure (SMILES)	activation
N#Cc1sccc1Br	-7.39%
N/C(=N\O)c1ccc2nonc2c1	-8.97%
CCOC(=O)NC(=S)NC12CC3CC(CC(C3)C1)C2	-2.11%
Cc1ccc(Sc2cc(C)c(C)cc2N)c(C)c1	-6.96%
CN(C)c1ccc(/C=C(\C#N)S(C)(=O)=O)c(Cl)c1	-4.37%
CCOC(=O)C(=CNc1ccc2n[nH]nc2c1)C(=O)OCC	-1.04%
CN(NC(=O)c1ccc(Cl)s1)c1cnn(-c2cc(Cl)cc(Cl)c2)c(=O)c1Cl	-2.83%
Cc1c(CC(=O)Oc2ccc([N+](=O)[O-])cc2)sc2ccc(Cl)cc12	-2.58%
COc1ccc2c(c1)CCCC2=Nc1ccccc1C(F)(F)F	-6.48%
C#CC(C)(CC)OCC(O)CS(=O)(=O)O (stereo unspecified)	-5.43%
COc1cc(C=C(C#N)C#N)cc(OC(C)=O)c1OC(C)=O	-8.12%
CC(C)(C)c1ccc(C(=O)CC(N)=O)cc1	-7.09%
CCN=C(NCC)Nc1ccc(Cl)cc1	-7.95%
CC(C)(C)NC(=O)[C@@H]1C[C@@H]2CCCC[C@@H]2CN1C(=O)c1ccno1	-7.29%
CCOC(=O)C/C(N)=C(\C#N)C(=O)OCC	-2.73%
CCCN(CCC)S(=O)(=O)c1ccc(C(=O)N2CC3CCC(CC3)C2)cc1	-5.35%
CSC(=CC(=O)c1cccs1)SC	-10.2%
COC(=O)c1cc(OC)c(OC)cc1NS(=O)(=O)c1ccsc1C(=O)OC	-7.2%
N/C(=N\OC(=O)c1ccc(Cl)cc1)c1cccc(CS(=O)(=O)c2ccccn2)c1	-8.52%
O=C(NCCO)NCCSc1ccc(F)cc1	-4.7%
COC(=O)c1ccc2snnc2c1	-2.44%
O=C(N[C@@H](Cc1ccc(O)cc1)C(=O)O)OCc1ccccc1	-5.07%
CC1(C)CC(=O)C=C(N2CCOCC2)C1	-5.82%
N#Cc1ccc(N2CCSCC2)cc1[N+](=O)[O-]	-4.09%
CNC(=S)NNC(=O)CSc1cccs1	-6.57%
COC(=O)c1sccc1S(=O)(=O)Nc1ccccc1Sc1ncnc2c(C)csc12	-5.48%

Structure (SMILES)	activation
O=C(O)c1cc(=O)[nH]c2c(Cl)cc(Cl)cc12	-3.92%
N#CC(C#N)=Cc1cccn1-c1ccc(C(F)(F)F)cc1	-6.03%
O=C(Nn1cnnc1)c1ccc([N+](=O)[O-])cc1	-2.79%
O=C(O)CC1(CC(=O)Nc2ccc(N3CCCCC3)cc2)CCCCC1	-3.41%
Cc1nn2c(=O)c3c4c(sc3nc2[nH]c1=O)CCCC4	0.66%
COc1cccc(OCc2ccccc2)c1C#N	-5.84%
N/C(=N\OC(=O)Nc1ccccc1)c1ccc(Oc2c(Cl)cncc2Cl)cc1	-6.45%
O=C(Nc1ccccc1N1CCOCC1)NC1CCN(C(=O)OCc2ccccc2)CC1	-4.03%
NNC(=O)CC1C(=O)NCCN1Cc1c(Cl)cccc1Cl (stereo unspecified)	-5.38%
O=C(NC1Cc2ccccc2C1)c1nnc(-c2ccccc2)o1	-5.35%
O=C(NCc1cccnc1)Nc1cccc(NC(=O)NCc2cccnc2)c1F	-10%
CSc1nsc(SC)c1C(=O)NC(=O)NNc1ccc(F)c(Cl)c1	-2.68%
Cc1[nH]c2ccccc2c1Sc1ccc(Cl)cc1	-8.87%
S=C1NCN(CCCn2ccnc2)CN1	-6.28%
O=S(=O)(Oc1ccc(C2SCCS2)cc1)c1ccc(Br)cc1	-1.98%
CS(=O)(=O)/N=C(\N)c1ccncc1	-6.47%
COC(=O)c1sc(S(C)=O)c(-c2ccon2)c1C (stereo unspecified)	-6.07%
N/C(=N\S(=O)(=O)c1ccc(Cl)cc1)N1CCOCC1	-1.28%
COC(=O)c1c(C(=O)OC)c2n(c1C)CCS2	-6.88%
Cc1ccc(NC(=O)c2ccccc2NC(=O)c2ccccc2)cc1	-2.58%
O=C1C2C3C=CC(O3)C2C(=O)N1OCc1ccc(OC(F)(F)F)cc1 (stereo unspecified)	-2.8%
Cn1cc(Br)c(-c2ccc(NC(=O)Nc3ccc(Cl)cc3)cc2)n1	-8.08%
O=S(=O)(Oc1ccc(Cl)c(Cl)c1)c1c(Cl)sc(Cl)c1Br	-7.23%
COC(=O)c1cc(OC)c(OC)cc1NC(=O)c1ccccc1C(=O)O	0.04%
COc1cccc2c1c(NS(=O)(=O)c1cn(C)cn1)nn2C	-5.19%
O=c1oc2c3ccccc3c3oc(=O)sc3c2s1	16.7% (active)

Structure (SMILES)	activation
O=C(Nc1ccc(OC(F)F)cc1)Nc1coc(-c2ccccc2)c1	-4.63%
CCCCNc1nc(N)ns1	-3.61%
O=S(=O)(O)c1ncccn1	-6.4%
Cn1cnnc1SC/C=C/c1ccccc1	-6.61%
COc1ccc(C(=O)NNC(=O)c2c(OC)cc(C(F)(F)F)cc2C(F)(F)F)cc1	-1.51%
CCOc1c(N2CCCCC2)c(=O)c1=O	24.1% (active)
CSc1n[nH]c(=O)n1-c1cccc(C(F)(F)F)c1	-7.62%
CSc1nsc(SC)c1C(=O)Nc1cc(C(F)(F)F)cc(C(F)(F)F)c1	-4.92%
CCOC(=O)Cn1cc(Cl)ccc1=O	-2.49%
CN(C)CCC(O)c1ccc2c(c1)OCCCCO2 (stereo unspecified)	-8.25%
O=[N+]([O-])c1ccc(-c2nnnn2Cc2c(Cl)cccc2Cl)cc1	-2.65%
O=[N+]([O-])c1ccc(-c2ccc(I)cc2)cc1	-5.42%
O=C(O)Cc1csc(NC(=O)CSc2nnnn2-c2ccc(O)cc2)n1	-6.18%
Cc1cc(C2=CSC3=NCCN23)ccc1Cl	-7.84%
Cc1cc(CNC(=O)c2cc(C)n(C)n2)no1	4.72%
O=C(Cn1nnc(N2CCOCC2)n1)N/N=C/c1ccc(-c2cccc([N+](=O)[O-])c2)o1	-7.32%
C=C(C)c1cccc(C(C)(C)NC(=O)CC(C)=O)c1	-4.52%
c1ccc(CN2CCN(Cn3nnc4ccccc43)CC2)cc1	-4.65%
COC(=O)c1sccc1NC(=S)Nc1ccc(C)cc1	-4.74%
Cc1cc(S(=O)(=O)Oc2ccc(OCc3ccccc3)cc2)c(C)cc1Cl	-2.88%
CCOC(=O)C(=CNc1nc(-c2ccc(Cl)cc2)cs1)C(=O)OCC	-6.21%
COC(=O)c1noc(C)c1-c1ccnn1C(=O)c1ccc(Cl)cc1	-1.59%
COC(=O)c1ccsc1NC(C)=O	-5.28%
COc1ccc(/C=N/N2CCC(=O)Nc3ccccc32)c(OC)c1	-4.04%
Cc1c(NC(=S)Nc2ccccc2)c(=O)n(-c2ccccc2)n1C	-1.67%
CO/N=C1\C(=O)N(C)c2ccccc21	-3.65%

Structure (SMILES)	activation
CN(C)C(=O)Nc1ccc(C(C)(C)C)cc1	-6.41%
CCOC(=O)c1c(NS(=O)(=O)c2cccc3nsnc23)sc(C)c1C	-6.04%
N#Cc1ccc(N2CCN(C(=O)c3ccco3)CC2)cc1	-9.07%
CS(=O)(=O)c1csc(C(=O)NCc2cccnc2)c1Cl	-6.55%
Cc1oc(-c2ccc(Cl)cc2)cc1C(=O)O/N=C(\N)Cc1nc2cccnc2n1C1CC1	-4.62%
CCOC(=O)/C=C(/Nc1ccccc1SC)c1ccccc1	-8.09%
CS(=O)(=O)Nc1ccc(/C(N)=N/OC(=O)c2cccs2)cc1	-5.51%
N/C(=N\OC(=O)c1ccc([N+](=O)[O-])o1)c1ccc(OCc2ccc(Cl)cc2)c(Cl)c1	-4.76%
O=C(Nc1ccc2c(c1)OCCO2)c1cnccn1	6.11%
NS(=O)(=O)c1cc(Br)ccc1I	-1.14%
O=C(NCc1csc(-c2cccs2)n1)Nc1ccccc1-c1ccccc1	-9.54%
COc1ccc(CCNC(=O)c2ccccc2-c2ccccc2C(=O)O)cc1OC	-7.28%
CNC(=S)NNC(=O)c1cc(C)on1	-5.05%
Cc1ccc(N(C)NC(=O)Nc2ccc(Cl)cc2)nn1	-6.34%
Cc1noc(C)c1S(=O)(=O)Nc1cc(C(F)(F)F)ccc1N1CCOCC1	-7.12%
COc1ccc(NC(=S)Nc2ccc(F)cc2F)c([N+](=O)[O-])c1	-8.62%
Cc1ccc(OC(=O)c2cccc([N+](=O)[O-])c2)c(Br)c1	1.69%
CC(C)[C@H]1COC(c2cccc(C3=N[C@@H](C(C)C)CO3)n2)=N1	-5.78%
NNC(=O)c1csc(COc2ccc(C3SCCS3)cc2)n1	-7.31%
O=C(O)c1ccccc1N/C=C/[N+](=O)[O-]	-3.26%
Cc1ccc(S(=O)(=O)NNC(=O)c2ccccc2N)cc1	-6.6%
Cc1onc(C(=O)NN)c1-c1csc(COc2ccccc2)n1	-4.77%
O=C(Cc1cc(F)cc(F)c1)n1nccc1-c1cccs1	-4.48%
